Experiment [1] can be described thus: qHTS assay for small molecules that induce genotoxicity in human embryonic kidney cells expressing luciferase-tagged ATAD5 - cell viability (AID 651634; calls by dose curve; also: nearly all actives have a fitted effect of over 25% in size; also: potency is read from the fitted curve at half-maximal effect). The procedure, abridged: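 Cells (HEK293T, luciferase-tagged ATAD5) are seeded at 2,000 per well, dosed with compound or DMSO vehicle, and incubated 15.5 hr at 37C and 5% CO2. CellTiter-Fluor is added for 30 min before fluorescence is measured.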
On the technique in general: qHTS replaces the single test concentration by a dilution series.

Experiment [2] can be described thus: qHTS assay for small molecule disruptors of the mitochondrial membrane potential (AID 720635). Also: potency is read from the fitted curve at half-maximal effect. The method, boiled down:
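HepG2 cells (2,000/well) attached overnight at 37C, then took compound for 1 hr at 37C, 5% CO2. Mito-MPS dye was added for 30 min; fluorescence was read at 490/535 nm (monomers) and 540/590 nm (aggregates).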

Experiment [3] can be described thus: qHTS assay to test for compound auto fluorescence at 535 nm (green) in HEK293 cells (AID 720680).
Experiment [4] can be described thus: qHTS assay to test for compound auto fluorescence at 590 nm (red) in HEK293 cell free culture (AID 720683). The procedure, abridged:
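Tox21 10K library compounds were pinned into cell-free DMEM with 10% FBS and fluorescence was read at excitation 540 nm. Activity is expressed as Rose Bengal sodium equivalency.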

The target in experiment [5] is Glucocorticoid receptor (Homo sapiens) (UniProt P04150). The experiment can be described thus: qHTS assay to identify small molecule agonists of the glucocorticoid receptor (GR) signaling pathway (AID 720691; active = well fitted activation curve with a large enough effect in the signal ratio in the repeat runs, not every such curve was filed as active; inconclusive = weak or mixed curves, or effect the other way; inactive = no such curve, though single readings can be large or run the other way; the % refers to the signal ratio). The method, boiled down: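 Steps: seed GR-bla HeLa cells, incubate 4 h at 37 C/5% CO2; pin-transfer DMSO-dissolved compounds; incubate 18 h at 37 C; add LiveBLAzer B/G FRET substrate; after 2 h at room temperature, measure fluorescence.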

For experiment [6] the target is unchanged. Briefly: qHTS assay to identify small molecule antagonists of the glucocorticoid receptor (GR) signaling pathway (AID 720692; active = well fitted inhibition curve with a large enough effect in the signal ratio in the repeat runs, not every such curve was filed as active; inconclusive = weak or mixed curves, or effect the other way; inactive = no such curve, though single readings can be large or run the other way; the % refers to the signal ratio; also: potency is read from the fitted curve at half-maximal effect). The procedure, abridged: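 Antagonism was scored as loss of dexamethasone-driven (5 nM final) reporter signal in HeLa cells bearing a glucocorticoid response element–beta-lactamase construct, after 18 h compound exposure at 37 C and 2 h FRET substrate loading.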

Experiment [7] can be described thus: qHTS assay to identify small molecule antagonists of the thyroid receptor (TR) signaling pathway - cell viability counter screen (AID 743064). Also: nearly all actives have a fitted effect of over 50% in size. Also: potency is read from the fitted curve at half-maximal effect. The procedure, abridged:
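Counter screen for cytotoxicity: compound plus T3 (1 nM final) on GH3.TRE-Luc cells, 23.5 h at 37 °C, then fluorescence viability readout with CellTiter-Fluor.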

In experiment [8] the test system is thyroid hormone receptor (rat, GH3 cells). The experiment can be described thus: qHTS assay to identify small molecule agonists of the thyroid receptor (TR) signaling pathway (AID 743066; calls by dose curve).
Experiment [9] concerns the target Estrogen receptor (Homo sapiens) (UniProt P03372). The experiment can be described thus: qHTS assay to identify small molecule agonists of the estrogen receptor alpha (ER-alpha) signaling pathway (AID 743075; calls by dose curve;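 also: HEK293 GripTite cells with ER-alpha and UAS-driven beta-lactamase reporter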; also: potency is read from the fitted curve at half-maximal effect).
Experiment [10] has the same target. The experiment can be described thus: qHTS assay to identify small molecule agonists of the estrogen receptor alpha (ER-alpha) signaling pathway using the BG1 cell line (AID 743079). Also: nearly all actives have a fitted effect of over 20% in size. Also: potency is read from the fitted curve at half-maximal effect.
Experiment [11] in a line: qHTS assay to identify small molecule antagonists of the estrogen receptor alpha (ER-alpha) signaling pathway using the BG1 cell line (AID 743080; calls by dose curve;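 also: BG1 cells stimulated with 17beta-estradiol alongside compound; series mostly up to about 70 µM; nearly all actives have a fitted effect of over 25% in size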). The procedure, abridged: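 Readout is ONE-Glo luminescence, taken 30 min at room temperature after reagent addition, preceded by a CellTiter-Fluor viability read; BG1-Luc-4E2 cells had received compound and 17beta-estradiol for 21.5 h at 37 C.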

Experiment [12] is described as follows: qHTS assay to identify small molecule antagonists of the estrogen receptor alpha (ER-alpha) signaling pathway using the BG1 cell line - cell viability counter screen (AID 743081).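 Also: compound given together with 17beta-estradiol as the ER stimulus; series mostly up to about 70 µM; nearly all actives have a fitted effect of over 45% in size.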
Experiment [13] can be described thus: qHTS assay to identify small molecule that activate the aryl hydrocarbon receptor (AhR) signaling pathway - cell viability counter screen (AID 743086).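 Also: HepG2 liver cells carrying the AhR DRE luciferase reporter; series mostly up to about 70 µM; nearly all actives have a fitted effect of over 45% in size.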 The method, boiled down:
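HepG2-AhR-luc (HG2L7.5c1) cells, 4000/well, were preincubated 5 h at 37C, exposed to compound in qHTS format for 24 hr at 37C, then given CellTiter-Fluor for 30 min; viability was read as fluorescence in the reporter wells.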

The target of experiment [14] is Peroxisome proliferator-activated receptor gamma (Homo sapiens) (UniProt P37231). The experiment can be described thus: qHTS assay to identify small molecule agonists of the peroxisome proliferator-activated receptor gamma (PPARg) signaling pathway (AID 743094; active = well fitted activation curve with a large enough effect in the signal ratio in the repeat runs, not every such curve was filed as active; inconclusive = weak or mixed curves, or effect the other way; inactive = no such curve, though single readings can be large or run the other way; the % refers to the signal ratio). The method, boiled down:
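Cells from the PPARg UAS-bla HEK293H line are plated and incubated 5 h at 37C. Compounds in DMSO are pinned in and left 17 h at 37C. LiveBLAzer B/G substrate is then added for 1 h at room temperature before fluorescence is measured.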

The nature of experiment [15]: qHTS assay to identify small molecule antagonists of the glucocorticoid receptor (GR) signaling pathway - cell viability counter screen (AID 720693). Also: nearly all actives have a fitted effect of over 55% in size.
A short description of experiment [16]: qHTS assay to identify small molecule antagonists of the thyroid receptor (TR) signaling pathway (AID 743065). Also: nearly all actives have a fitted effect of over 55% in size. Also: potency is read from the fitted curve at half-maximal effect. The method, boiled down: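 GH3.TRE-Luc rat pituitary cells carrying two TR response elements driving luciferase were plated for 4 h, given compound plus 1 nM T3 (final), and incubated 23.5 h at 37 C. ONE-Glo luminescence measured reporter inhibition; CellTiter-Fluor fluorescence tracked cytotoxicity.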

Experiment [17] in a line: qHTS assay to test for compound auto fluorescence at 590 nm (red) in HepG2 cells (AID 720674). The procedure, abridged: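 Rose Bengal sodium served as the red fluorophore standard. HepG2 monolayers (overnight attachment, MEM with 10% FBS) were exposed to test compounds for 1 hr at 37 C and read at Ex 540/Em 590 nm.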
Experiment [18] can be described thus: qHTS assay for identifying genotoxic compounds that show differential cytotoxicity against isogenic chicken DT40 cell lines with known DNA damage response pathways - Rev3 mutant cell line (AID 743014). Also: nearly all actives have a fitted effect of over 55% in size. Also: potency is read from the fitted curve at half-maximal effect.
A short description of experiment [19]: qHTS assay for small molecule agonists of the p53 signaling pathway (AID 651631; calls by dose curve; also: nearly all actives have a fitted effect of over 15% in size). The procedure, abridged:
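Stably transfected HCT-116 cells (beta-lactamase behind p53 response elements) get compounds after a 5 h settling period; 16 h later at 37 °C, FRET substrate is loaded and fluorescence read after 2 h.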

Where “and” joins values, the source holds several entries; their conditions need not be identical. Equal entries are not always repeated. Values without a mark were called inactive. Calls of active or inactive are those of the source. Unless noted, calls follow the shape of the dose curve; as a rule, active = well fitted curve in the direction sought with a large enough effect in the repeat runs; inconclusive = weak or mixed curves; inactive = no such curve, though single readings can be large; an effect the other way counts as inactive or inconclusive.

Glucocorticoid receptor (Homo sapiens), sequence (P04150 whole entry, looked up): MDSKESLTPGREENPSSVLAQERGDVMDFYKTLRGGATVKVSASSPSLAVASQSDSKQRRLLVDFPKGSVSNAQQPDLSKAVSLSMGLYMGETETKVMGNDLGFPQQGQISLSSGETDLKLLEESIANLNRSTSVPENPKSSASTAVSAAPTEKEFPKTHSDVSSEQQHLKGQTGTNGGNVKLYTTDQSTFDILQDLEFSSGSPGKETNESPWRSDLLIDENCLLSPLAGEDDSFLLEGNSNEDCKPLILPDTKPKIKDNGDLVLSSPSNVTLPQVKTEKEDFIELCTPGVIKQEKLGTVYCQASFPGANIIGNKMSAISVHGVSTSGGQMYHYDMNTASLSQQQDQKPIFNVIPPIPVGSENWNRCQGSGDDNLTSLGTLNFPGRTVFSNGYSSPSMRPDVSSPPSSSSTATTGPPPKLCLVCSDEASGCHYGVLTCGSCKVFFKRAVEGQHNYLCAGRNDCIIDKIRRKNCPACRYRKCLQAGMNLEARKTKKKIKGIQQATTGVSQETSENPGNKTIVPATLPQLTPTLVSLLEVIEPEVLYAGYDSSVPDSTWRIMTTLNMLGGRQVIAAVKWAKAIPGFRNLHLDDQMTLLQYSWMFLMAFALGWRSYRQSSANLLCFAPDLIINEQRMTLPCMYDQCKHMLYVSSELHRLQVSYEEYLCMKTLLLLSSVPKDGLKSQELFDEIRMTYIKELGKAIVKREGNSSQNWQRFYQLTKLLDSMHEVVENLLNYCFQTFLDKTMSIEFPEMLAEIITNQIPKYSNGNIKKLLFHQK
Estrogen receptor (Homo sapiens), sequence (P03372 whole entry, looked up): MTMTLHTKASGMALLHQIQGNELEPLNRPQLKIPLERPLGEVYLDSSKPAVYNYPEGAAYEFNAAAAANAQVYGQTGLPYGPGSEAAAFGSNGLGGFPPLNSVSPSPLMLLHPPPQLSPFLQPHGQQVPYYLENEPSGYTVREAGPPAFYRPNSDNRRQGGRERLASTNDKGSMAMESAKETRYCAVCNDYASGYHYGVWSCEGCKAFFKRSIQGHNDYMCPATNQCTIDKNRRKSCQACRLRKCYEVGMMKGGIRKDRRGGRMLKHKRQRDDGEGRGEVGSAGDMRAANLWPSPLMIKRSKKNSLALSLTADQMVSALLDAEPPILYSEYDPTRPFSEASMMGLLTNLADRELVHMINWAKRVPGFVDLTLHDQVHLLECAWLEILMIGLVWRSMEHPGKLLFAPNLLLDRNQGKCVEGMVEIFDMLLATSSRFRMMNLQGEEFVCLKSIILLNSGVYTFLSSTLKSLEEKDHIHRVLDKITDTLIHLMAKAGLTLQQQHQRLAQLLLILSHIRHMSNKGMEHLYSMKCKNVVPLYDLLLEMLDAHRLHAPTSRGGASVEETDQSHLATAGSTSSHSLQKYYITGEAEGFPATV
Peroxisome proliferator-activated receptor gamma (Homo sapiens), sequence (P37231 whole entry, looked up): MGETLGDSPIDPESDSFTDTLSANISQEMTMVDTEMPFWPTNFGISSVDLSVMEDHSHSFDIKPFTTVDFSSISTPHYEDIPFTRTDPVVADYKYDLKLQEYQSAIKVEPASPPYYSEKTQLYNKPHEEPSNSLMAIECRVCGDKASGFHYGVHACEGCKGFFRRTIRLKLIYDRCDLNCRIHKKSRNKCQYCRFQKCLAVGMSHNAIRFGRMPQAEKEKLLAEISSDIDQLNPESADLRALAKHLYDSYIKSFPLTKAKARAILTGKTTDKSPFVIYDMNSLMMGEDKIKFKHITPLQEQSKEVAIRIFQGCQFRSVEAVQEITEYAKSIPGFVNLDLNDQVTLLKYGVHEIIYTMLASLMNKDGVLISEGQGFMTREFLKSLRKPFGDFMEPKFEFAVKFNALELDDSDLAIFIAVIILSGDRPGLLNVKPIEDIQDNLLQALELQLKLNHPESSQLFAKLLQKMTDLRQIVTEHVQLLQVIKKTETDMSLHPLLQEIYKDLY

On to `COc1ccc2c(c1)C13CCCC[C@@H]1C(C2)N(C)CC3` (stereo partly drawn), for which the Potency result in [1], in experiment [2], in experiment [3], in [5], in experiment [6] and in experiment [7] was “inactive” each time. Moreover, the Potency entry in [8], in experiment [9], in experiment [10], in experiment [11], in [12] and in [13] was “inactive” throughout. In addition, the Potency entry in experiment [14] was “inactive”. Moreover, in experiment [4], the outcome was inactive.
In the case of `S=C(S)N1CCNCC1`, the Potency result in [1], in experiment [2], in experiment [3], in experiment [5], in [6] and in experiment [15] was “inactive” each time. Besides, the Potency entry in [7], in experiment [16], in [8], in [9], in experiment [10] and in experiment [11] was “inactive” each time. Also, the Potency result in [12] and in experiment [14] was “inactive” in each case.
Consider `CCN(CC)CCO[C@H]1CC[C@@]2(C)C(=CC[C@@H]3[C@@H]2CC[C@]2(C)C(=O)CC[C@@H]32)C1`, for which the Potency result in experiment [1], in experiment [2], in experiment [3], in experiment [15], in experiment [7] and in experiment [8] was “inactive” throughout. The Potency entry in experiment [9], in experiment [10], in [11], in experiment [12], in experiment [13] and in [14] was “inactive” each time. In addition, the call in [17] and in experiment [4] was inactive. For the same compound, the Potency in experiment [18] is 0.531 µM (active); in experiment [16], 21.1 µM (active).
`C[C@]12CC[C@H]3[C@@H](CCC4=CC(=O)CC[C@@]43C)[C@@H]1CC[C@H]2O`: the Potency entry in experiment [1], in experiment [3], in experiment [8], in experiment [12], in experiment [13] and in experiment [14] was “inactive” in each case. Also, in experiment [17], the outcome was inactive. For the same compound, the Potency in experiment [6] was 4.25 µM (active).
As for `c1ccc(C2(N3CCCC3)CCCCC2)cc1`, the Potency in [2] was 19.7 µM (active); in experiment [18] it was 8.41 µM (active); in experiment [7], 16.8 µM (active); in experiment [16] it was 13.3 µM (active). Also, the result in experiment [17] and in [4] was inactive. Also, the Potency result in [3], in [5], in experiment [9], in experiment [10], in [11] and in [12] was “inactive” each time. In addition, the Potency result in experiment [13] is “inactive”.
For `C=C[C@H]1CN2CC[C@H]1C[C@@H]2[C@@H](O)c1ccnc2ccccc12`, the Potency entry in experiment [1], in [5], in experiment [6], in experiment [15], in experiment [7] and in experiment [16] was “inactive” throughout. Also, the Potency entry in experiment [8], in experiment [12], in experiment [13] and in experiment [14] was “inactive” in each case. Also, the Potency in experiment [2] was 8.41 µM (active). Besides, the compound was classed as inactive in experiment [4].
Turning to `CC(C)[C@@]1(NC(=O)[C@@H]2C[C@@H]3c4cccc5[nH]cc(c45)C[C@H]3N(C)C2)O[C@@]2(O)[C@@H]3CCCN3C(=O)[C@H](Cc3ccccc3)N2C1=O`, the Potency result in experiment [19], in experiment [3], in experiment [6], in [15], in [8] and in experiment [9] was “inactive” throughout. For the same compound, the Potency result in experiment [10], in experiment [11] and in experiment [12] was “inactive” in each case. Moreover, the Potency in [2] was 0.841 µM (active); in experiment [7], 23.7 µM (active) and 21.1 µM (active); in experiment [16], 23.7 µM (active) and 26.6 µM (active). In [4], the result was inactive.
Consider `CCCCCCCCCC(=O)O[C@H]1CC[C@H]2[C@@H]3CCC4=CC(=O)CC[C@]4(C)[C@H]3CC[C@]12C`, for which the Potency entry in [1], in experiment [2], in [5], in experiment [18], in experiment [16] and in [8] was “inactive” in each case. Further, the Potency entry in experiment [11], in experiment [12], in experiment [13] and in experiment [14] was “inactive” each time. The compound was called inactive in experiment [17] and in experiment [4]. The Potency in experiment [9] was 10.7 µM [inconclusive] (active); in experiment [10], 0.335 µM (active).
As for `COc1ccc2c3c1O[C@H]1C(=O)CC[C@H]4[C@@H](C2)N(C)CC[C@]314`, the Potency entry in [1], in experiment [3], in experiment [15], in experiment [18], in experiment [7] and in [8] was “inactive” throughout. Further, the Potency entry in [9], in experiment [10], in experiment [12], in experiment [13] and in experiment [14] was “inactive” throughout. Further, the result in experiment [17] and in experiment [4] was inactive.
In the case of `CCCC(=O)OC(C(Cl)(Cl)Cl)P(=O)(OC)OC` (stereo not drawn), the compound was called inactive in [17]. The Potency result in [3], in experiment [5], in experiment [18], in experiment [7], in experiment [16] and in experiment [8] was “inactive” each time. The Potency entry in experiment [9], in [12], in experiment [13] and in experiment [14] was “inactive” in each case. In experiment [10], the Potency is 26.6 µM (active).
As to `CO[C@H]1[C@@H](O)C[C@H](O[C@H]2[C@@H](O)C[C@H](O[C@H]3[C@@H](O)C[C@H](O[C@H]4CC[C@@]5(C)[C@H](CC[C@@H]6[C@@H]5C[C@@H](O)[C@]5(C)[C@@H](C7=CC(=O)OC7)CC[C@]65O)C4)O[C@@H]3C)O[C@@H]2C)O[C@@H]1C`, the Potency in experiment [1] was 0.0944 µM (active); in experiment [2] it was 0.699 µM (active); in [18], 0.668 µM (active). Besides, the call in experiment [17] and in experiment [4] was inactive. Also, the Potency entry in experiment [3], in experiment [7], in experiment [16], in experiment [8], in [9] and in [12] was “inactive” each time.
On to `C[N+]1(C)CCCCC1COC(=O)C(O)(c1ccccc1)c1ccccc1` (stereo not drawn), for which the Potency entry in experiment [1], in [5], in [6], in [15] and in experiment [12] was “inactive” in each case. Further, the result in [4] was inactive.
With `[S]=[Sb](=[S])[S][Sb](=[S])=[S]`, the Potency entry in experiment [19], in experiment [1], in [2], in experiment [3], in [5] and in [6] was “inactive” each time. Moreover, the Potency result in experiment [7], in experiment [16], in experiment [8], in experiment [9], in [10] and in experiment [11] was “inactive” in each case. Besides, the Potency result in experiment [12], in experiment [13] and in experiment [14] was “inactive” each time. Also, the outcome in experiment [17] and in experiment [4] was inactive.

(Values after PubChem BioAssay (Tox21).)
